Source: PubChem BioAssay
In the library only some 2.1% were active in any assay of this set; here they are far more common.
aSyn UTR inh – MLPCN primary screen, SNCA 5' untranslated region; inhibition, % (tested at 7.5 µM); alpha-synuclein 5'UTR reporter, inhibitor activity; 300,000 tested, 0.82% active; in the data active = inhibition above about 60%;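 also: H4 neuroglioblastoma cells stably carrying SNCA 5'UTR luciferase fusion; 0% = DMSO wells and 100% = positive control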
KLF5 inhibitor – inhibitors of KLF5 expression. inhibition, % at 5 µM. 290,000 tested, 0.23% active. DLD-1 KLF5 promoter-luciferase reporter, luminescence;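 active = inhibition above a per-plate limit of that plate's mean compound inhibition plus 3 SD, cut at about 60% in these data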;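 also: 0% = DMSO wells and 100% = LY294002 at 200 µM; higher means less KLF5 promoter-driven luciferase light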
Wee1 stabilizer – inhibitors of human Wee1 degradation; HeLa Luc-Wee1K328M stability, luciferase luminescence; 100% = proteasome inhibitor MG132 effect; reporter increase, % at 5 µM; 220,000 tested, 1.2% active;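 active = activation above the mean of all tested compounds plus 3 SD, set per screening run, cut at about 8.8% in these data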;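 also: cells exposed to compound for 20 h before luminescence read; 0% = DMSO alone and 100% = MG132 at 30 µM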
Target sequence (P30291 whole entry K328M): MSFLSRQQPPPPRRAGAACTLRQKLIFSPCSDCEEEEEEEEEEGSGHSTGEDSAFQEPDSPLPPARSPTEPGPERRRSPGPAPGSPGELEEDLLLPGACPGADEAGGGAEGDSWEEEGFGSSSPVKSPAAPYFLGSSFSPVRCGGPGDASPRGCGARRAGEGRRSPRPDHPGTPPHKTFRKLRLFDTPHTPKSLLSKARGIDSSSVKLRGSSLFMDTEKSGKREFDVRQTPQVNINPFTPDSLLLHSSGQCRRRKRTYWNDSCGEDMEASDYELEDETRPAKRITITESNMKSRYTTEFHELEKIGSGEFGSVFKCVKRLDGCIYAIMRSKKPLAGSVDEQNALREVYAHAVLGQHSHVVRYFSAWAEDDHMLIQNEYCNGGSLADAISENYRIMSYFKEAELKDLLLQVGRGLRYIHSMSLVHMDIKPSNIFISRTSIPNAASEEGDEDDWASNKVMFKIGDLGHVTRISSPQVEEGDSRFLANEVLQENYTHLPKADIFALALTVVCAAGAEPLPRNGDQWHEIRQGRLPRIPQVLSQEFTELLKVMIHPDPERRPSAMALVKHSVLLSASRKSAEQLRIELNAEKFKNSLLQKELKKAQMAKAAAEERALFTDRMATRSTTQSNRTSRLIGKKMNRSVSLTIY
HIF activator – HIF pathway transcriptional activation; U2OS HRE-luciferase reporter, luminescence; normalized: DMSO 0%, desferrioxamine 100%; activation, % at 7.5 µM (by protocol); 300,000 tested, 0.32% active; AID 1910;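 active = mean activation of at least 10% of the iron chelator positive control signal, with at least half of replicates also reaching 10%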
Platelet DG rel – modulates dense granule release in human platelets; 300,000 tested, 0.22% active; human platelet-rich plasma, SFLLRN dense granule ATP release, luminescence; inhibition, %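 (compounds screened at 7.5 µM in platelet-rich plasma)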; AID 1663;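 active = mean replicate score, as percent of positive control, at or above 50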
KLF5 confirm – confirmation of KLF5 inhibitors; shares compounds with KLF5 inhibitor; DLD-1 KLF5 promoter firefly luciferase reporter, luminescence; inhibition, % at 4 µM; 610 tested, 79% active; AID 1834;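 active = inhibition above a set limit taken from the earlier primary screen, cut at about 63% in these data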;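 also: 0% = DMSO wells and 100% = LY294002 at 200 µM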
IEC-6 tox – counter-screen for KLF5 inhibitors: cytotoxicity in rat IEC-6 cells; IEC-6 rat intestinal cells, viability luminescence; inhibition, % at 4 µM; 610 tested, 56% active; shares compounds with KLF5 inhibitor; AID 1905; in the data active = inhibition above about 23%;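 also: cells exposed to compounds for 48 hours before viability read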
* hit, by the source's call; x = not tested or not shown.

SMILES	aSyn UTR inh	KLF5 inhibitor	Wee1 stabilizer	HIF activator	Platelet DG rel	KLF5 confirm	IEC-6 tox
CN1CCN(C(=O)CCC(=O)O)CC1	-2	-9	2	0	6	x	x
COc1ccc(COC(=O)CCNC(=O)c2ccc(Cl)cc2)cc1	-5	x	x	1	x	x	x
Cc1cc(C)c(C(=O)Nn2c(C)nc3ccccc3c2=O)cc1C	-2	-49	x	1	-2	x	x
COc1ccc(C(=O)/C(=C\c2ccco2)N2C=CC=CC2=C(C#N)C#N)cc1	77*	69*	7	-7	-3	48	50*
O=C(NCCc1ccccc1F)c1ccc2c(c1)OCCO2	108*	100*	x	-6	7	108*	0
Cc1ccc(-c2nc(CN3CCN(C(=O)C4CCCO4)CC3)cs2)cc1 (centres undefined)	0	-14	x	1	-4	x	x
CCCCn1c(N)c(N(CC(C)C)C(=O)C(C)SCc2nc3sc(C)c(C)c3c(=O)[nH]2)c(=O)[nH]c1=O (centres undefined)	-2	x	x	0	-2	x	x
COc1ccccc1C(NC(C)=O)c1cc(Cl)c2cccnc2c1O (centres undefined)	67*	73*	x	0	1	71*	81*
Cc1cc(C(=O)Cn2ncc(Cl)c(Cl)c2=O)c(C)n1CC(F)(F)F	-49	82*	3	-7	4	-1	19
Cc1ccc(Nc2nc(-c3c(C)nc4ncccn34)cs2)cc1	84*	73*	2	0	-7	79*	73*
O=C(CCN=C1NS(=O)(=O)c2ccccc21)OCc1cccc(Cl)c1	3	x	x	0	-3	x	x
O=C(CN1CCOCC1)Nc1ccc(NC(=O)c2ccccc2F)cc1	6	-47	x	0	10	x	x
Cc1onc(-c2c(F)cccc2Cl)c1C(=O)Nc1nnc(C(F)(F)F)s1	-3	-9	x	0	2	x	x
CCCCNC(=O)c1nn2c(C(F)(F)F)cc(-c3ccc(OC)cc3)nc2c1Br	6	-8	x	0	-8	x	x
CCNc1nc(OC)nc(SCC(=O)Nc2ccccc2)n1	-30	-8	3	3	-7	x	x
Oc1c(Br)cc(Br)cc1/C=N/Nc1ccc(Cl)nn1	97*	102*	x	-1	4	36	-4
O=C(Cc1ccc(N2CCNC2=O)cc1)N1CCCC(Nc2cccc(F)c2)C1 (centres undefined)	64*	70*	x	0	-21	71*	47*
Cc1cccc(NC(=S)NC(=O)/C=C/c2ccco2)c1	-60	74*	6	3	-9	23	29*
O=C(N/N=C/c1cc(Cl)ccc1O)c1ccncc1	-2	70*	-2	26*	-16	88*	-4
CCOc1cc(Br)cc(/C=N/NC(=O)c2cccnc2)c1O	13	100*	x	9	-2	94*	-3
Nc1ncnc2c1ncn2[C@H]1C[C@H](O)[C@@H](COP(=O)(O)O)O1	9	75*	-2	0	13	-3	7
COc1ccccc1N1CCN(c2nc(C)nc3c2oc2ccccc23)CC1	90*	67*	0	0	7	79*	64*
CCOC(=O)N1CCN(S(=O)(=O)N2CCCC(C(=O)NCc3cccc(OC)c3)C2)CC1 (centres undefined)	1	-10	x	0	-11	x	x
CCOc1ccc(NC(=O)COC(=O)C2C3CC4OC(=O)C2C4C3)cc1 (centres undefined)	-2	17	x	0	-2	x	x
CSc1nc(N(C)NC(=O)c2ccc(Cl)cc2)c2ccccc2n1	93*	65*	-2	1	0	75*	64*
CN1CCN(c2nnc(-c3ccc(F)cc3)c3ccccc23)CC1	6	-2	x	0	-3	x	x
COc1ccccc1CN1CCCC(CN(CCN(C)C)C(=O)C2CCCC2)C1 (centres undefined)	1	-19	x	0	-1	x	x
CN(C)C(=O)c1cn(-c2ccc(Cl)cc2)c(=O)c2ccccc12	8	2	-2	0	1	x	x
CC1CCN(Cc2c(C(=O)N/N=C/c3cc(Cl)ccc3O)nnn2-c2nonc2N)CC1	62*	69*	x	40*	7	86*	42*
